DT40 TDP1 no CPT: qHTS for Inhibitors of human tyrosyl-DNA phosphodiesterase 1 (TDP1): qHTS in cells in absence of CPT | 15% of 420,000 active | DT40 Tdp1-/- hTDP1 cells, no CPT, ATP luminescence, 48 h | Potency, µM (series often up to 46.2 µM), inactives show at the highest dose activity change, negative = growth inhibition, hits mostly inhibitors | AID 686978, 2013; also: potency is read from the fitted curve at half-maximal effect; % is scaled to controls: 0 for no effect and ±100 for the full control effect; nearly all actives have a fitted effect of over 55% in size
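Camptothecin absent (DMSO only). Human TDP1-complemented DT40 knockout cells, 400 cells/well, 37 °C for minimum 48 hr; ATP measured via CellTiter-Glo, 30 min dark incubation, luminescence.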
TGFb SMAD3 inh: blocks TGF-b signaling | AID 588855 | 1.2% of 410,000 active | Potency, µM (top dose mostly 46.1 µM), for the others: top-dose activity, negative = inhibition, hits mostly inhibitors | HepG2 CAGA-GFP TGF-b/SMAD3 reporter, GFP fluorescence, 18 h; TGF-beta stimulated, 500 pg/mL final; also: potency is read from the fitted curve at half-maximal effect; % is scaled to controls: 0 for no effect and ±100 for the full control effect; nearly all actives have a fitted effect of over 65% in size
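Read-out: total well GFP (ex488/em500-530) summed from mean per-cell fluorescence. Cells: HEPG2 CAGA-GFP, 1% FBS DMEM, 18 h at 37 degrees C with 500 pg/mL final TGF-beta. Unstimulated wells served as the full-inhibition control; stimulated DMSO wells = 0%.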
ASM inhibitor: inhibitors of human secretory acid sphingomyelinase. P17405. placental ASM, HMU-PC fluorogenic substrate, 60 min. Potency, µM (doses to about 57.5 µM), without a hit: at the highest dose activity change, negative = inhibition, usual class: inhibitors. 0.006% of 340,000 active; also: potency is read from the fitted curve at half-maximal effect
Target sequence (P17405 47-631 limits assumed): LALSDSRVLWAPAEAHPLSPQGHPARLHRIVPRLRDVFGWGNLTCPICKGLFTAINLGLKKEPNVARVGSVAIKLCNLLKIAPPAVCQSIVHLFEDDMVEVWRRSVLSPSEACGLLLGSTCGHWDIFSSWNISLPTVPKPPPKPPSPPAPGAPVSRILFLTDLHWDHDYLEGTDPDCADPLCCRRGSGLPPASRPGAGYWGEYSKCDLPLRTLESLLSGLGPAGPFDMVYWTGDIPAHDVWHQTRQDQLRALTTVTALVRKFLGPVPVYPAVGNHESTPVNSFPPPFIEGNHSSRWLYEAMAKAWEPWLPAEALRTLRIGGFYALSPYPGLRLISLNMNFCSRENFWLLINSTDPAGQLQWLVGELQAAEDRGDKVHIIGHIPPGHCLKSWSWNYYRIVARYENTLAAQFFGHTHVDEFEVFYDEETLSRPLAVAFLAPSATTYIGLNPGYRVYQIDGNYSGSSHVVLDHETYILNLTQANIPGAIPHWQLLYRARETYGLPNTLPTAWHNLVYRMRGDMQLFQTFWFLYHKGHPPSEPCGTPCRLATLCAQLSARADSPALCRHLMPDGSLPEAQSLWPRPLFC
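Fluorogenic HMU-PC substrate (9 uM final) is turned over by placental ASM in 60 min at 37 C after a 10 min compound preincubation. Reaction ended by alkaline stop (pH 10), with fluorescence read at 386/447 nm.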
IL-1B inflam inh: blocks inflammasome-driven IL-1 beta release; THP-1 LPS/ATP IL-1B secretion, AlphaLISA, 16 h; hits give low values; activity change, % at 57.5 µM; 4.7% of 360,000 active; in the data active = activity change below about -50%; inconclusive = mostly about -30% to -49%; also: % is scaled to controls: 0 for no effect and ±100 for the full control effect
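Secreted IL-1B measured by AlphaLISA bead assay after 16 h compound exposure of THP-1 cells; compounds (final up to 57.5 uM) added 1 h before LPS (250 ng/mL) and ATP (1.25 mM) stimulation; lower signal means less secretion.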
DT40 TDP1 CPT: growth inhibition of DT40 Tdp1-/-;hTDP1 cells with camptothecin (screen for TDP1 inhibitors); Potency, µM (series often up to 46.2 µM), without a hit: at the highest dose activity change, negative = growth inhibition, usual class: inhibitors; 12% of 420,000 active; chicken DT40 Tdp1-/-;hTDP1 cells + 20 nM CPT, ATP luminescence, 48 h; also: potency is read from the fitted curve at half-maximal effect; % is scaled to controls: 0 for no effect and ±100 for the full control effect; nearly all actives have a fitted effect of over 55% in size
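Chicken DT40 Tdp1-/- cells complemented with human TDP1, 400 cells/well, exposed to compounds plus 20 nM camptothecin for at least 48 h at 37 C; viability read as ATP content by CellTiter-Glo luminescence.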
HepG2 viability: kills HepG2 cells in TGF-b inhibitor counter-screen; HepG2 CAGA-GFP viability, ATP luminescence, 18 h; Potency, µM (series often up to 46.1 µM), inactives show at the highest dose activity change, negative = cytotoxicity, most hits filed as cytotoxic; 0.76% of 410,000 active; also: potency is read from the fitted curve at half-maximal effect
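HepG2 CAGA-GFP cells (1000/well, DMEM with 1% FBS) received compound, then TGF-beta at 500 pg/mL final, and were incubated 18 hours at 37 degrees C. Viability was read by CellTiter-Glo luminescence. Media-only wells were set as complete cell-killing and DMSO as no toxicity.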
Numbers without * were called inactive; ? = inconclusive; / = no result given. This is a sample that favours compounds with a hit; in the whole collection about 19% have one here. Unless noted, calls follow the shape of the dose curve; as a rule, active = well fitted curve in the direction sought with a large enough effect; inconclusive = small, poorly fitted or top-dose-only effect, or another doubt; inactive = no such curve, though single readings can be large; an effect the other way counts as inactive or inconclusive.

SMILES	DT40 TDP1 no CPT	TGFb SMAD3 inh	ASM inhibitor	IL-1B inflam inh	DT40 TDP1 CPT	HepG2 viability
C=CCn1c(SCC(=O)c2ccc(O)c(O)c2)nnc1-c1cccnc1	7%	5%	-2%	28	-16%	-4%
CCc1noc(C)c1C(=O)OCC(=O)Nc1nc(-c2ccc(F)c(F)c2)cs1	15µM*	-11%	1%	-80*	?	-21%
Cc1ccc(OC(C)C(=O)NCC2(N3CCOCC3)CCCCC2)cc1C (stereo unspecified)	?	0%	/	/	?	-21%
COc1ccc(-n2c3c(c(=O)[nH]c2=O)C(C(F)(F)F)(C(F)(F)F)N=C(CC(C)C)N3)cc1	-16%	-1%	-2%	13	-25%	3%
CC(=NNC(=O)c1ccc(NS(=O)(=O)c2cccs2)cc1)c1ccc(OCC(N)=O)cc1	-1%	-10%	-1%	-6	-2%	-2%
NC(=O)c1cc2n(n1)C(C(F)(F)F)CC(c1ccco1)N2 (stereo unspecified)	19%	-16%	2%	2	-1%	-12%
CCOC(=O)c1ccccc1N/C=C/C(=O)c1cccs1	21µM*	16%	186%	23	?	-3%
Cn1cnnc1SCC(=O)Nc1ccc(C#N)cc1	1%	-23%	/	/	-2%	-4%
O=C(NCC1CC1(Cl)Cl)Nc1ccc(Cl)c(Cl)c1 (stereo unspecified)	?	?	-5%	-95*	?	-38%
O=C(O)c1cc([N+](=O)[O-])ccc1Oc1ccccc1	1%	13%	4%	18	2%	32%
O=C(CCCN1C(=O)c2ccccc2C1=O)N1CCc2ccccc2C1	7%	1%	-1%	27	-20%	-15%
CCOC(=O)c1ccc(CN(Cc2ccc(C)cc2)S(=O)(=O)c2ccc(NC(C)=O)cc2)cc1	15µM*	?	/	/	?	-18%
O=P(COCCCCCOCP(=O)(c1ccccc1)c1ccccc1)(c1ccccc1)c1ccccc1	18µM*	?	1%	?	16µM*	-70%
CCCCCCC(=O)Nc1nc(C)c(-c2csc(Nc3ccc(Cl)cc3)n2)s1	4.6µM*	?	4%	7	2.3µM*	-18%
CCN(CC(=O)Nc1ccccc1OC)CC(=O)Nc1ccccc1C(F)(F)F	?	-7%	2%	16	?	-22%
CS(=O)(=O)c1nc(S(=O)(=O)c2ccc(Cl)cc2)c(N2CCCCCC2)s1	25%	-17%	-2%	8	-18%	-16%
COc1ccc(Cl)cc1C(=O)Nc1nc(C)cc(C)n1	1%	-18%	2%	-1	4%	-14%
COc1ccc(NC(=O)CN(C)C(=O)/C=C/c2cn(-c3ccccc3)nc2-c2cccs2)cc1	18µM*	-7%	10%	3	?	-16%
CCOC(=O)c1c(-c2ccccc2)csc1NC(=O)c1cc(-c2ccc(Cl)cc2)on1	-10%	-29%	/	/	-9%	-14%
COc1ccc(NC(=O)c2cc3c(s2)-c2c(C)cccc2OC3)c(OC)c1	23µM*	-2%	/	/	?	-14%
COc1cccc2sc(N(CCCN(C)C)C(=O)c3ccc(S(=O)(=O)N4CCc5ccccc5C4)cc3)nc12	10µM*	?	7%	-97*	15µM*	-79%
CCN(CC(=O)Nc1ccccc1-c1ccccc1)Cc1nc2ccccc2c(=O)[nH]1	4.6µM*	-27%	-3%	46	5.8µM*	-18%
CCOC(=O)N1CCN(C(=O)C[C@@H]2C[C@@]3(C(=O)OC)CC(C)(C)CC=C3N(CCc3ccc(OC)c(OC)c3)C2=O)CC1	16µM*	/	/	?	?	/
